The record followed here is paper PMC11102866, “Nucleosome-bound NR5A2 structure reveals pioneer factor mechanism by DNA minor groove anchor competition”.

Numbering of substitutions follows the chain as printed. Names may count otherwise.

Assay [1] concerns the target NR5A2 wild type;histone octamer (Homo sapiens;, UniProt O00482;C0HKE1;Q6ZWY9;P84244;P62806 1-541;2-130;2-126;2-136;2-103, |). Nature of the assay: SeEN-seq (EMSA of nucleosome library followed by sequencing); 0.8 uM human NR5A2; 20 mM Tris-HCl pH 7.5, 120 mM NaCl, 1 mM MgCl2, 10 uM ZnCl2, 1 mM DTT, 100 ug/ml BSA, room temperature, 30 min; 0.1 uM nucleosome library; high values mean tight binding. (In EMSA bound probe runs differently from free probe, usually more slowly.)

Assay [2] addresses mouse Nr5a2 wild type;histone octamer (Mus musculus;, UniProt P45448;C0HKE1;Q6ZWY9;P84244;P62806 1-560;2-130;2-126;2-136;2-103, |). Nature of the assay: SeEN-seq (EMSA of nucleosome library followed by sequencing); 1.2 uM mouse Nr5a2; 20 mM Tris-HCl pH 7.5, 120 mM NaCl, 1 mM MgCl2, 10 uM ZnCl2, 1 mM DTT, 100 ug/ml BSA, room temperature, 30 min; 0.1 uM nucleosome library; high values mean tight binding.

B1: 97 (nucleosome)
DNA 1: ATCCTGGAGAATCCCGGTGCCGAGGCCGCTCAATTGGTCGTAGACAGCTCTAGCACCGCTTAAACGCACGTACGCGCTGTCCCCCGCGTTTTAACCGCCTCAAGGCCAACTCCCTAGTCTCCAGGCACGTGTCAGATATATACATCCTGTGAT
DNA 2: ATCACAGGATGTATATATCTGACACGTGCCTGGAGACTAGGGAGTTGGCCTTGAGGCGGTTAAAACGCGGGGGACAGCGCGTACGTGCGTTTAAGCGGTGCTAGAGCTGTCTACGACCAATTGAGCGGCCTCGGCACCGGGATTCTCCAGGAT
modifications: reconstituted with mouse histones H2A, H2B, H3.3 and H4
Take B1: the binding signal in assay [1] is 0.742 log2 enrichment (bound/unbound, relative to Widom 601); in assay [2], 0.636 log2 enrichment (bound/unbound, relative to Widom 601).

B2: 98 (nucleosome)
DNA 1: B1 DNA 1 with T100A, C101T, A102C, G104A, C106G, A108C
DNA 2: B1 DNA 2 with T46G, G48C, C50T, T52G, G53A, A54T
modifications: reconstituted with mouse histones H2A, H2B, H3.3 and H4
For B2, the binding signal in assay [1] is 0.701 log2 enrichment (bound/unbound, relative to Widom 601); in assay [2] it was 0.557 log2 enrichment (bound/unbound, relative to Widom 601).

B3: 99 (nucleosome)
DNA 1: ATCCTGGAGAATCCCGGTGCCGAGGCCGCTCAATTGGTCGTAGACAGCTCTAGCACCGCTTAAACGCACGTACGCGCTGTCCCCCGCGTTTTAACCGCCAATCAAGGCCATCCCTAGTCTCCAGGCACGTGTCAGATATATACATCCTGTGAT
DNA 2: ATCACAGGATGTATATATCTGACACGTGCCTGGAGACTAGGGATGGCCTTGATTGGCGGTTAAAACGCGGGGGACAGCGCGTACGTGCGTTTAAGCGGTGCTAGAGCTGTCTACGACCAATTGAGCGGCCTCGGCACCGGGATTCTCCAGGAT
modifications: reconstituted with mouse histones H2A, H2B, H3.3 and H4
Take B3: the binding signal in assay [1] is 0.545 log2 enrichment (bound/unbound, relative to Widom 601); in assay [2], 0.468 log2 enrichment (bound/unbound, relative to Widom 601).

B4: 100 (nucleosome)
DNA 1: B3 DNA 1 with T102G, C103T, A104C, G106A, C108G, A110C, T111A
DNA 2: B3 DNA 2 with A43T, T44G, G46C, C48T, T50G, G51A, A52C
modifications: reconstituted with mouse histones H2A, H2B, H3.3 and H4
As for B4, the binding signal in assay [1] was 0.655 log2 enrichment (bound/unbound, relative to Widom 601); in assay [2] it was 0.488 log2 enrichment (bound/unbound, relative to Widom 601).

B5: 101 (nucleosome)
DNA 1: ATCCTGGAGAATCCCGGTGCCGAGGCCGCTCAATTGGTCGTAGACAGCTCTAGCACCGCTTAAACGCACGTACGCGCTGTCCCCCGCGTTTTAACCGCCAAGGTCAAGGCCACCTAGTCTCCAGGCACGTGTCAGATATATACATCCTGTGAT
DNA 2: ATCACAGGATGTATATATCTGACACGTGCCTGGAGACTAGGTGGCCTTGACCTTGGCGGTTAAAACGCGGGGGACAGCGCGTACGTGCGTTTAAGCGGTGCTAGAGCTGTCTACGACCAATTGAGCGGCCTCGGCACCGGGATTCTCCAGGAT
modifications: reconstituted with mouse histones H2A, H2B, H3.3 and H4
For the molecule B5, the binding signal is 2.38 log2 enrichment (bound/unbound, relative to Widom 601) in assay [1] and 1.47 log2 enrichment (bound/unbound, relative to Widom 601) in assay [2].

B6: 88 (nucleosome)
DNA 1: ATCCTGGAGAATCCCGGTGCCGAGGCCGCTCAATTGGTCGTAGACAGCTCTAGCACCGCTTAAACGCACGTACGCGCTGTCCCCCGCGTTTCAAGGCCAAAGGGGATTACTCCCTAGTCTCCAGGCACGTGTCAGATATATACATCCTGTGAT
DNA 2: ATCACAGGATGTATATATCTGACACGTGCCTGGAGACTAGGGAGTAATCCCCTTTGGCCTTGAAACGCGGGGGACAGCGCGTACGTGCGTTTAAGCGGTGCTAGAGCTGTCTACGACCAATTGAGCGGCCTCGGCACCGGGATTCTCCAGGAT
modifications: reconstituted with mouse histones H2A, H2B, H3.3 and H4
Turning to B6, the binding signal in assay [1] was 0.636 log2 enrichment (bound/unbound, relative to Widom 601); in assay [2] it was 0.614 log2 enrichment (bound/unbound, relative to Widom 601).

B7: 89 (nucleosome)
DNA 1: B6 DNA 1 with C92T, A93C, G95A, C97G, A99C
DNA 2: B6 DNA 2 with T55G, G57C, C59T, T61G, G62A
modifications: reconstituted with mouse histones H2A, H2B, H3.3 and H4
As for B7, the binding signal in assay [1] was 0.658 log2 enrichment (bound/unbound, relative to Widom 601); in assay [2], 0.574 log2 enrichment (bound/unbound, relative to Widom 601).

B8: 95 (nucleosome)
DNA 1: B5 DNA 1 with C98T, T104C, A107T, G108T, G109A, C111T, A112C
DNA 2: B5 DNA 2 with T42G, G43A, C45T, C46A, T47A, A50G, G56A
modifications: reconstituted with mouse histones H2A, H2B, H3.3 and H4
For B8, the binding signal was 1.87 log2 enrichment (bound/unbound, relative to Widom 601) in assay [1] and 1.29 log2 enrichment (bound/unbound, relative to Widom 601) in assay [2].

B9: 91 (nucleosome)
DNA 1: B6 DNA 1 with C92T, A94T, G95C, G96A, C97A, C98G, A99G, A100C, A101C, G102A
DNA 2: B6 DNA 2 with C52T, T53G, T54G, T55C, G56C, G57T, C58T, C59G, T60A, G62A
modifications: reconstituted with mouse histones H2A, H2B, H3.3 and H4
In the case of B9, the binding signal is 0.711 log2 enrichment (bound/unbound, relative to Widom 601) in assay [1] and 0.746 log2 enrichment (bound/unbound, relative to Widom 601) in assay [2].

B10: 96 (nucleosome)
DNA 1: B1 DNA 1 with C99T, T100C, C101A, A103G, G105C, C107A, A108T
DNA 2: B1 DNA 2 with T46A, G47T, C49G, T51C, G53T, A54G, G55A
modifications: reconstituted with mouse histones H2A, H2B, H3.3 and H4
Regarding B10, the binding signal in assay [1] was 1.16 log2 enrichment (bound/unbound, relative to Widom 601); in assay [2] it was 1.04 log2 enrichment (bound/unbound, relative to Widom 601).

B11: 93 (nucleosome)
DNA 1: B6 DNA 1 with C92T, G95C, G96T, C98A, A100G, A101G, G102C, G103C, G104A
DNA 2: B6 DNA 2 with C50T, C51G, C52G, T53C, T54C, G56T, C58A, C59G, G62A
modifications: reconstituted with mouse histones H2A, H2B, H3.3 and H4
Take B11: the binding signal was 0.842 log2 enrichment (bound/unbound, relative to Widom 601) in assay [1] and 0.875 log2 enrichment (bound/unbound, relative to Widom 601) in assay [2].

B12: 94 (nucleosome)
DNA 1: B6 DNA 1 with C92T, G95C, G96C, C97T, A101G, G103C, G104C, G105A
DNA 2: B6 DNA 2 with C49T, C50G, C51G, T53C, G57A, C58G, C59G, G62A
modifications: reconstituted with mouse histones H2A, H2B, H3.3 and H4
Regarding B12, the binding signal in assay [1] was 1.36 log2 enrichment (bound/unbound, relative to Widom 601); in assay [2] it was 1.22 log2 enrichment (bound/unbound, relative to Widom 601).

B13: 11 (nucleosome)
DNA 1: B6 DNA 1 with C14T, G16A, G17A, T18G, G22A, C92T, G95C, G96C, C97G, A99C
DNA 2: B6 DNA 2 with T55G, G57C, C58G, C59G, G62A, C132T, A136C, C137T, C138T, G140A
modifications: reconstituted with mouse histones H2A, H2B, H3.3 and H4
With B13, the binding signal is 4.08 log2 enrichment (bound/unbound, relative to Widom 601) in assay [1] and 4.04 log2 enrichment (bound/unbound, relative to Widom 601) in assay [2].

B14: 5 (nucleosome)
DNA 1: B6 DNA 1 with A8T, G9C, T12G, C13G, G16A, C92T, G95C, G96C, C97G, A99C
DNA 2: B6 DNA 2 with T55G, G57C, C58G, C59G, G62A, C138T, G141C, A142C, C145G, T146A
modifications: reconstituted with mouse histones H2A, H2B, H3.3 and H4
As for B14, the binding signal in assay [2] is 1.14 log2 enrichment (bound/unbound, relative to Widom 601).

B15: 92 (nucleosome)
DNA 1: B1 DNA 1 with C95T, G97A, C98A, C99G, T100G, A102C, C106A, C107T, A108T
DNA 2: B1 DNA 2 with T46A, G47A, G48T, T52G, A54C, G55C, G56T, C57T, G59A
modifications: reconstituted with mouse histones H2A, H2B, H3.3 and H4
As for B15, the binding signal in assay [1] was 0.711 log2 enrichment (bound/unbound, relative to Widom 601); in assay [2] it was 0.905 log2 enrichment (bound/unbound, relative to Widom 601).

B16: 90 (nucleosome)
DNA 1: B6 DNA 1 with C92T, A93T, A94C, G95A, G96A, C97G, C98G, A99C, A100C
DNA 2: B6 DNA 2 with T54G, T55G, G56C, G57C, C58T, C59T, T60G, T61A, G62A
modifications: reconstituted with mouse histones H2A, H2B, H3.3 and H4
Turning to B16, the binding signal is 0.821 log2 enrichment (bound/unbound, relative to Widom 601) in assay [1] and 0.52 log2 enrichment (bound/unbound, relative to Widom 601) in assay [2].
